Rows were chosen to be rich in hits. Some 18% of all compounds tested hit in one or more screens of this group.
RORg inh = blocks mouse ROR gamma transcriptional activity | 5.4% of 310,000 active | Drosophila S2 Gal4-RORgamma UAS-luciferase reporter, 20 h | Potency, µM (titrated, usually from 53.6 µM), without a hit: at the top dose activity change, negative = inhibition, most hits filed as inhibitors; also: potency is read from the fitted curve at half-maximal effect; nearly all actives have a fitted effect of over 60% in size
Target sequence (P51450 whole entry, looked up, the tested form may be a part): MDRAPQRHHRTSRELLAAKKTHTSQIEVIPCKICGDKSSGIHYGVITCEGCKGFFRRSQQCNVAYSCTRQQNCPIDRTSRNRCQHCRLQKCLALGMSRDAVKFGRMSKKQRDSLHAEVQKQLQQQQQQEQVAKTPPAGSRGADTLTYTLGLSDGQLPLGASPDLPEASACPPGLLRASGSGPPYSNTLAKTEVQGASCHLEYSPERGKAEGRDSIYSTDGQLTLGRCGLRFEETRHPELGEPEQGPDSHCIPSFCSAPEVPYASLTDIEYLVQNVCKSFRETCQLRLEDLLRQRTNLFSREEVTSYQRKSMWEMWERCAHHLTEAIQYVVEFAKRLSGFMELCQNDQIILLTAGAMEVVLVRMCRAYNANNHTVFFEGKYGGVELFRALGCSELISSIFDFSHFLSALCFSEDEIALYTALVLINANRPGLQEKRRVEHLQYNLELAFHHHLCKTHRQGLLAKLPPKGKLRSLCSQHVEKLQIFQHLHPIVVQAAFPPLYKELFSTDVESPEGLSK
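Drosophila S2 cells stably expressing Gal4-DBD/mouse RORγ fusion under metallothionein promoter plus UAS-luciferase; compound 1 h, then 700 uM CuSO4 induction for 20 h at ambient temperature; inhibition read as reduced luminescence.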
IL1B secr inh = blocks inflammasome-driven IL-1 beta release | activity change, % at 57.5 µM | 4.7% of 360,000 active | THP-1 LPS/ATP IL-1B secretion, AlphaLISA, 16 h; stronger effect = lower value; in the data active = activity change below about -50%; inconclusive = mostly about -30% to -49%
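Secreted IL-1B measured by AlphaLISA bead assay after 16 h compound exposure of THP-1 cells; compounds (final up to 57.5 uM) added 1 h before LPS (250 ng/mL) and ATP (1.25 mM) stimulation; lower signal means less secretion.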
TDP1 cell CPT = DT40-hTDP1 cell growth loss with CPT; chicken DT40 Tdp1-/-;hTDP1 cells + 20 nM CPT, ATP luminescence, 48 h; Potency, µM (highest dose often 46.2 µM), for inactives: at the highest dose activity change, negative = growth inhibition, usual class: inhibitors; 12% of 420,000 active; AID 686979; also: potency is read from the fitted curve at half-maximal effect; nearly all actives have a fitted effect of over 55% in size
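Chicken DT40 Tdp1-/- cells complemented with human TDP1, 400 cells/well, exposed to compounds plus 20 nM camptothecin for at least 48 h at 37 C; viability read as ATP content by CellTiter-Glo luminescence.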
VP16 counter = inhibits Gal4-VP16 luciferase reporter, ROR gamma counter-screen; Drosophila S2 Gal4-VP16 UAS-luciferase, luminescence, 20 h; Potency, µM (top dose mostly 53.6 µM), for inactives: top-dose activity, negative = inhibition, most hits filed as inhibitors; 3.5% of 310,000 active;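 also: Gal4-VP16 expression switched on by copper sulfate through the metallothionein promoter; potency is read from the fitted curve at half-maximal effect; nearly all actives have a fitted effect of over 50% in size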
LDHA block = LDHA (human) enzyme inhibition; purified LDHA, NADH/diaphorase-resazurin fluorescence; stronger effect = lower value; P00338; 0.15% of 480,000 active; activity change, % (values are at about 110 or 230 µM); AID 1347041; in the data active = activity change below about -30%; inconclusive = mostly about -25% to -30%;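 also: plate controls were DMSO wells for no effect and wells without enzyme for full effect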
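Enzyme activity of human lactate dehydrogenase 5 (2 nM; 0.06 mM NADH, 0.2 mM pyruvate, 5 min, RT) is measured via a resazurin/diaphorase fluorescence readout of residual NADH.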
TDP1 cell noCPT = qHTS for Inhibitors of human tyrosyl-DNA phosphodiesterase 1 (TDP1): qHTS in cells in absence of CPT; DT40 Tdp1-/- hTDP1 cells, no CPT, ATP luminescence, 48 h; Potency, µM (doses to about 46.2 µM), for the others: at the highest dose activity change, negative = growth inhibition, most hits filed as inhibitors; 15% of 420,000 active; AID 686978, 2013; also: potency is read from the fitted curve at half-maximal effect; nearly all actives have a fitted effect of over 55% in size
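A cellular qHTS used chicken DT40 cells lacking endogenous Tdp1 but carrying stably transfected human TDP1. Compounds were applied without camptothecin, and cell growth kinetics were judged by ATP-dependent luminescence after ≥48 hr.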
* marks the source's active call; other numbers are inactive results; u = inconclusive; x = not tested or not shown; ! = not active in a repeat; [ ] = another dose, or the depositor's remark. Unless noted, calls follow the shape of the dose curve; as a rule, active = well fitted curve in the direction sought with a large enough effect; inconclusive = small, poorly fitted or top-dose-only effect, or another doubt; inactive = no such curve, though single readings can be large; an effect the other way counts as inactive or inconclusive. Unless noted, % is scaled to controls: 0 for no effect and ±100 for the full control effect.

SMILES	RORg inh	IL1B secr inh	TDP1 cell CPT	VP16 counter	LDHA block	TDP1 cell noCPT
CN(CCNC(=O)c1c[nH]c2c1ccc1ccccc12)CCNC(=O)c1c[nH]c2c1ccc1ccccc12	x	-23	23µM*	x	-1	u
O=C(Nc1cccc(C(F)(F)F)c1)c1cc(S(=O)(=O)N2CCCCC2)ccc1N1CCOCC1	5%	u	23µM*	-2%	-3	18µM*
Cc1ccc(OCCC(=O)OCC(=O)Nc2ccc(C)c(S(=O)(=O)N3CCOCC3)c2)cc1	x	-13	0%	x	-4	9%
CC1=NN(c2ccccc2)C(=O)/C1=C\c1cn(CCC#N)nc1-c1ccc(Cl)cc1	-15%	-85*	u	2%	12	u
C=CCNc1nc(N)c(C(=O)c2ccccc2)s1	x	x	x	x	-4	x
COc1cc(SC)ccc1C(=O)NNC(=O)c1cc(C)oc1C	x	-3	u	x	-6	15µM*
CSCCOC(=O)c1[nH]c2c(c1C)C(=O)CC(c1ccco1)C2 (stereo not given)	u	53	0.73µM*	3%	0	0.82µM*
COc1ncnc2c1ncn2CCCN1CCN(Cc2ccc(C)cc2)CC1	x	38	9%	x	-14	-8%
O=c1cc(CN2CCN(c3ccccc3)CC2)nc2scc(-c3ccccc3)n12	10%	42	u	-3%	2	23µM*
O=C(C1=C[C@H](c2ccc(C(F)(F)F)cc2)C[C@H](OCc2ccc(CO)cc2)O1)N1CCN(Cc2ccc3c(c2)OCO3)CC1	-34%	x	u	-30%	1	u
C=Cc1cccc(NC(=O)c2ccc(NC(=O)c3ccco3)cc2)c1	u	-10	15µM*	17%	-2	6.5µM*
Cc1ccccc1SCC(=O)Nc1cc(C(F)(F)F)ccc1N1CCOCC1	x	-70*	u	x	-2	u
CCNc1ncc2nc(C)c(=O)n(CCc3ccccc3)c2n1	-23%	x	7.3µM*	-4%	x	u
O=C(NCc1ccco1)c1csc2c1CCCCC2	30%	-14	u	-1%	-16	u
CCS(=O)(=O)c1ccc2oc(Nc3ccc(OC(F)(F)F)cc3)nc2c1	x	x	x	x	7	x
Cc1cc(C)c2nc(NC(=O)c3cc(C)on3)sc2c1	4.5µM*	-10	u	u	-3	u
CC(C)c1ccc(NC(=O)c2ccc(=O)n(Cc3ccccc3)c2)cc1	x	x	16µM*	x	2	21µM*
Cn1nc(-c2ccc(Cl)cc2)c2cc(C(=O)NCCCN3CCOCC3)sc21	-42%	0	16µM*	-26%	-6	18µM*
CNC(=O)CCc1nc(-c2ccccc2)c(-c2ccccc2)o1	x	x	x	x	-1	x
Cc1ccccc1NC(=O)Nc1ccc2nc(N3CCN(C)CC3)cc(C)c2c1	x	x	u	x	-3	u
COc1ccc(-c2csc(NC(=O)c3ccco3)n2)cc1	u	-26	-6%	25%	0	-13%
CNC(=O)NC(=O)CSc1nnc(-c2ccncc2)n1CC(F)(F)F	x	x	x	x	-10	x
Cc1cnc(C(=O)Nc2cccc3cccnc23)cn1	0.079µM*	198	0.0073µM*	0.2µM*	5	0.0092µM*
CCOC(=O)[C@@H]1[C@H]2COc3cc(OC)ccc3[C@@H]2N2C(=O)N(c3cccc(Cl)c3)C(=O)[C@]12C	-4%	-16	u	7%	-2	u
O=C1CN(C(=O)COc2cccc(F)c2)c2ccccc2N1	16%	x	x	-8%	x	x
SMILES	RORg inh	IL1B secr inh	TDP1 cell CPT	VP16 counter	LDHA block	TDP1 cell noCPT
COc1ccc(N(CC(=O)NC2CC3CCC2C3)S(=O)(=O)c2ccc(C)cc2)cc1 (stereo not given)	9%	-7	-20%	-2%	-7	-27%
COC(=O)/C(C#N)=C\c1ccc(OCc2ccc(Cl)cc2)c(OC)c1	x	x	x	x	13	x
COc1cc(/C=C/c2cncc(/C=C/c3cc(OC)c(OC)c(OC)c3)c2)cc(OC)c1OC	x	x	-7%	x	0	-12%
CCn1c(C)c(C(C)=O)c(N2CCCC2)nc1=S	7.9µM*	-11	0%	1%	-6	-1%
O=C(O)c1cnc(/C=C/c2csc(-c3ccccn3)n2)s1	x	x	x	x	-3	x
Cc1cc([N+](=O)[O-])nn1CC(=O)Nc1sc2c(c1C(N)=O)CCCC2	27%	22	7%	23%	4	2%
CC(C)NC(=O)c1cc(Cl)ccc1OCc1ccccc1	x	x	x	x	-1	x
Cc1ccc(Cl)cc1N1CCN(C(=O)c2sc3nc4n(c(=O)c3c2C)CCC4)CC1	x	x	15µM*	x	-2	15µM*
CCCCOc1ccc(/C=C/C(=O)c2ccc(OC)c(CSCC(=O)O)c2)cc1	x	x	x	x	2	x
CN(C)CCNC(=O)c1ccc(COc2ccc(Cl)cc2Cl)cc1	-12%	-7	u	5%	4	18µM*
COc1ccc(NC(=O)c2ccc(-n3cncn3)c([N+](=O)[O-])c2)cc1OC	x	-9	-18%	x	-7	-27%
COc1ccc(-c2ccc3c(c2)c(-c2cccs2)c(-c2cc(OC)cc(OC)c2)n3C)cc1	x	11	u	x	-5	23µM*
O=C(Nc1ccncc1)c1sc2ccccc2c1Cl	-20%	-55*	u	-4%[10 µM]	2	18µM*
CC1Sc2ccc(S(=O)(=O)N3CCC(C(=O)NCc4ccc(Cl)cc4)CC3)cc2NC1=O (stereo not given)	u	-20	16µM*	u	0	15µM*
O=C(c1ccccc1F)N(Cc1cccc2[nH]ccc12)C1CC1	x	x	x	x	6	x
Cc1ccc(Cn2c(CO)cnc2SCc2cccc(F)c2)cc1	x	x	u	x	0	u
Cc1cc(C)c(-c2csc(NC(=O)c3n[nH]c(=O)c4ccccc34)n2)c(C)c1	u	24	9.2µM*	u	-6	4.1µM*
CCOC(=O)c1[nH]c2ccc(OC)cc2c1NC(=O)CN1CCc2ccccc2C1	17%	u	26µM*	2%	0	16µM*
CCN(CC)C(=O)Cn1c(SCCOc2ccc(Cl)cc2)nc2ccccc21	x	x	u	x	-1	21µM*
COc1ccc(N2CCN(C(=O)C3CCCN(c4ncnc5c4nc4n5CCCCC4)C3)CC2)cc1 (stereo not given)	40%	-2	21µM*	-11%	-1	16µM*
COc1cc(C)c(Cl)cc1S(=O)(=O)n1cnc(C)c1	2%	8	-7%	1%	-4	-13%
COCCn1c(C)cc(C(=O)C(=O)Nc2nnc(COc3ccc(C)cc3)s2)c1C	x	x	x	x	-11	x
Cc1c(C(=O)Nc2ccc3c(c2)CCC3)cccc1[N+](=O)[O-]	u	-16	1%	-12%	-5	u
CC(CNC(=O)NCc1ccc(F)cc1)CN1CCN(C)CC1 (stereo not given)	x	x	x	x	-1	x
CCC(c1nnnn1Cc1ccco1)N(Cc1ccccc1OC)Cc1cc2cc(C)ccc2[nH]c1=O (stereo not given)	1%	-12	u	-27%	-3	23µM*
